Screening results from PubChem.
UBC9 SUMO inh – inhibitors of in vitro SUMOylation cascade, primary screen, biochemical, HTRF, uHTS. 0.36% of 290,000 active. SUMO-conjugating enzyme UBC9 (Homo sapiens), P63279. AID 2006, 2009. inhibition, % at 35 µM. HTRF SUMOylation assay, SAE1/SAE2 + UBC9; in the data active means inhibition above about 50%, passing the limit was not always enough
eIF4E-4G inh – eIF4E–eIF4G protein interaction inhibitors, primary screen, biochemical, uHTS, TR-FRET, eIF4GI fragment | Eukaryotic translation initiation factor 4E (Mus musculus) + Eukaryotic translation … | TR-FRET eIF4E-eIF4GI(517-606) binding, 2 h | inhibition, % at 21.7 µM | 0.37% of 220,000 active;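 further: 0% = full FRET control wells and 100% = background wells lacking eIF4GI fragment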
p47phox inh – p47phox/p22phox peptide binding inhibitors, primary screen, biochemical, uHTS, NADPH oxidase regulatory subunit; inhibition, % at 24.7 µM; Neutrophil cytosol factor 1 (Homo sapiens), P14598; fluorescence polarization, 2 h; 0.53% of 220,000 active;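 further: 0% = p47phox with labelled peptide and 100% = labelled peptide alone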
14-3-3 Bad PPI – inhibitors of 14-3-3 zeta/Bad binding, primary screen, biochemical, TR-FRET, bovine 14-3-3 zeta; inhibition, % at 21.7 µM; 0.71% of 220,000 active; 14-3-3 protein zeta/delta (Bos taurus), P63103; TR-FRET 14-3-3zeta/Dy647-pBad peptide displacement, 1 h;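 active means inhibition above about 70%, limit read from the data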;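 further: 0% = full 14-3-3 plus peptide FRET controls and 100% = background without 14-3-3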
* marks the source's active call; other numbers are inactive results; . = not tested or not shown; [ ] = remark or other dose. This is a sample that favours compounds with a hit; in the whole collection about 1.3% have one here.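 How the source made its calls, unless noted: active means inhibition above about 30% (limit read from the data); inactive means the rest.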

SMILES	UBC9 SUMO inh	eIF4E-4G inh	p47phox inh	14-3-3 Bad PPI
CCOc1ccccc1-c1c2cc(O)c(=O)cc-2oc2cc(O)c(O)cc12	26.1	12.9	-261.9	0.6
CCCN1CCC(=O)N([C@H](CN=[N+]=[N-])Cc2ccccc2)CC1	7.2	.	.	.
O=C(Nc1ccc(Nc2ccncc2)cc1)c1ccc(Nc2ccnc3ccc([N+](=O)[O-])cc23)cc1[N+](=O)[O-]	45.9	-51.8	71.4*	76.5*
CCOC(=O)c1nnn(CC(=O)NC(=O)Nc2ccc(F)cc2)c1C(=O)OCC	10.6	-8.3	-6.6	-8.8
COc1ccc(-c2[nH]c(-c3cccc(OC)c3)nc2SCC(=O)NCc2ccco2)cc1	-7.6	-2.9	-22.2	6.2
c1ccc(-c2csc(N3CCN(c4ccccn4)CC3)n2)cc1	-6.4	-0.3	-12.2	66.2
COc1ccc(CN2CCN(c3ccccn3)CC2)cc1OCc1ccccc1	15.0	4.2	-5.4	70.2*
CCCCCCC#Cc1cncc(C(=O)NNC(=O)Nc2cc(Cl)cc(Cl)c2)c1	62.4*	0.7	-10.2	2.8
COC(=O)Cn1c(=O)cnc2ccccc21	14.1	6.3	-5.1	9.2
COc1ccc(C(=O)N/C(=C\c2ccccc2)C(=O)Nc2cccc(C(=O)O)c2)cc1	1.3	.	.	.
O=C(Nc1nnc(-c2ccc(F)cc2)s1)Nc1ccccc1F	34.3	3.9	-12.7	-0.6
CC1(C)NC(=O)N(CC(O)COC2CCCCC2)C1=O (configuration not stated)	6.8	-2.8	40.8*	1.8
Cn1c(-c2ccc3c(c2)OCO3)cnc1NCc1ccc(Cl)cc1	17.8	-2.9	-8.1	77.5*
N#Cc1c(-c2cccnc2)c2c([nH]c1=S)CCCC2	31.4	-3.4	33.4*	13.9
CO/N=C/C(C#N)c1ncc(C(F)(F)F)cc1Cl (configuration not stated)	-9.5	83.3*	-16.4	3.0
O=c1cc2oc3cc(O)c(O)cc3c(-c3ccccc3O)c-2cc1O	85.3*	27.9	-297.7	48.3
CCN(CC)c1ccc(NC2CC(=O)N(CCc3ccc(OC)cc3)C2=O)cc1 (configuration not stated)	11.5	-1.5	-13.3	-0.5
Cc1cc(C(=O)N2CCN(C/C=C/c3ccccc3)CC2)cs1	12.0	-10.1	54.3*	31.1
COc1ccc(CN2CCN(C(=O)c3ccco3)CC2)cc1OC	14.2	1.5	-1.0	30.9
CCCCCn1c(NC(=O)c2ccco2)c(S(=O)(=O)c2ccc(C)cc2)c2nc3ccccc3nc21	.	1.5	-43.4	10.6
Cn1c(C(O)C(O)c2ccccc2)nc2ccccc21 (configuration not stated)	32.2	-3.8	6.0	-9.1
Cc1cccc2cc(C(c3nnnn3C(C)(C)C)N3CCN(C(=O)c4ccco4)CC3)c(=O)[nH]c12 (configuration not stated)	3.8	-3.5	-2.6	79.5*
c1ccc(NC(c2ccccc2)c2ccncc2)cc1 (configuration not stated)	0.2	.	.	.
Cc1nn2c(Nc3ccccc3)c3c(nc2c1-c1ccccc1)CCC3	9.3	4.1	2.3	81.5*
CSc1ncccc1C(=O)N1CCN(S(=O)(=O)c2ccccc2)CC1	11.3	.	.	.
COc1ccc(-c2n[nH]c(=S)n2-c2ccc(C)cc2)cc1OC	-4.5	.	.	.
CC(C)C[C@H](NC(=O)[C@@H]1Cc2c([nH]c3ccccc23)C2c3ccccc3C(=O)N21)C(=O)N1CCC[C@@H]1C(=O)O (some centres not stated)	11.0	.	.	.
O=C(Nc1ccc(CN2CCOCC2)cc1)c1ccc(-c2cccc(Cl)c2)o1	14.4	5.1	-25.0	31.8
O=C(O)Cn1c(-c2cscn2)nc2ccccc21	-0.5	7.9	-3.5	71.8*
